Screening data: PubChem, National Center for Advancing Translational Sciences (NCATS)
Only some compounds are listed: those with a hit (about 7.6% of all), similar ones and a draw of the others.
ELG1 DNA repair = blocks ELG1-dependent DNA repair in HEK293T cells. hit rate 2.3% among 330,000. AID 504467. HEK293T ELG1-luciferase reporter, luminescence, 16 h; DNA damage induced by 5-fluorouridine. Potency, µM (titrated, usually from 46.1 µM), for inactives: top-dose activity change, negative = inhibition, hits mostly inhibitors; also: potency is read from the fitted curve at half-maximal effect; % is scaled to controls: 0 for no effect and ±100 for the full control effect; nearly all actives have a fitted effect of over 55% in size
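Cells (2,000 per well) received 5-fluorouridine plus test compound or DMSO and were incubated 16 hr at 37 °C, 5% CO2. Luciferase activity was read by luminescence 30 min after ONE-Glo addition; signal suppression marked inhibition of damage-induced ELG1 function.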
RORg inh = ROR gamma (mouse) transcription inhibition; hit rate 5.4% among 310,000; AID 2551; Potency, µM (top dose mostly 53.6 µM), for the others: at the highest dose activity change, negative = inhibition, hits mostly inhibitors; Drosophila S2 Gal4-RORgamma UAS-luciferase reporter, 20 h; also: potency is read from the fitted curve at half-maximal effect; % is scaled to controls: 0 for no effect and ±100 for the full control effect; nearly all actives have a fitted effect of over 60% in size
Target sequence (P51450 whole entry, looked up, the tested form may be a part): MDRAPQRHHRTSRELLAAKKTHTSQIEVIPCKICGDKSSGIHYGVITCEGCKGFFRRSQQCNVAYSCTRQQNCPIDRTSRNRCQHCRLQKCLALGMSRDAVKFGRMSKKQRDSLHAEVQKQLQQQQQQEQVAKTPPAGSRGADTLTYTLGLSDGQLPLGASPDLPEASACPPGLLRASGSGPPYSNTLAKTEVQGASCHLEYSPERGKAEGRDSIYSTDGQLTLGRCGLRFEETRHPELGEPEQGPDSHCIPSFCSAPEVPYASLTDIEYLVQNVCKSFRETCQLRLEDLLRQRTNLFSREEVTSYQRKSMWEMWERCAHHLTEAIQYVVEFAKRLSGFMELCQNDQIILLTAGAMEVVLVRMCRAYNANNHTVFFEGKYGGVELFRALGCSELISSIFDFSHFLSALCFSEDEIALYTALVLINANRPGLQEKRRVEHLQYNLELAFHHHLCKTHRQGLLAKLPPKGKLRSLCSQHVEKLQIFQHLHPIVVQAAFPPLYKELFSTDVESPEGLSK
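ROR gamma transcriptional activity was tracked as Gal4-UAS luciferase output in stably transfected Drosophila Schneider cells, with compound added 1 hr before 700 uM copper sulfate induction and a 20 hr ambient-temperature incubation.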
BRCA1 expr act = BRCA1 expression activation. MCF7-BRCA1-FFLuc reporter, luminescence, 48 h; response scale: scaled: vehicle 0%, 10 µM genistein 100%. Potency, µM (highest dose often 46.1 µM), for the others: top-dose activation, actives largely listed as activators. hit rate 1.1% among 380,000. AID 624202; also: potency is read from the fitted curve at half-maximal effect; nearly all actives have a fitted effect of over 80% in size
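48 h compound treatment of MCF7-BRCA1-FFLuc cells (phenol-red free MEM, 37 °C), then 15 min with luciferase substrate and luminescence imaging.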
p53 reactivator = mutant p53 re-activation in reporter cells | Potency, µM (doses to about 92.2 µM), inactives show at the highest dose activity change, positive = activation, most hits filed as activators | H1299 p53-A138V BP100-luciferase reporter, luminescence, 24 h | hit rate 0.063% among 320,000; also: potency is read from the fitted curve at half-maximal effect; % of control where 0% means no effect; nearly all actives have a fitted effect of over 45% in size
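H1299 (p53-null), stable ts p53-A138V + BP100-Luc; 1000 cells/well, Opti-MEM/10% FBS; cpd 4 pt, 1:5; 24 h, 37 deg C, 5% CO2; detection reagent 10 min RT; luminescence.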
Giardia killer = Giardia lamblia killing; Giardia lamblia trophozoite viability; activity change, % at 7.66 µM, hits read low; hit rate 0.15% among 340,000; AID 540267; in the data active = activity change below about -80%; inconclusive = between about -30% and that limit;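 also: parasites exposed to compound for two days anaerobically before the ATP read; % is scaled to controls: 0 for no effect and ±100 for the full control effect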
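Giardia lamblia trophozoites (100 cells/well) were incubated with compounds for 48 h at 37 deg C under anaerobic conditions. Viability was read as ATP content by one-step luminescence after 15-30 min at room temperature.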
VP16 counter = Gal4-VP16 reporter inhibition counter-screen. Drosophila S2 Gal4-VP16 UAS-luciferase, luminescence, 20 h. Potency, µM (highest dose often 53.6 µM), for the others: at the top dose activity, negative = inhibition, usual class: inhibitors. hit rate 3.5% among 310,000. AID 2546;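 also: Gal4-VP16 expression switched on by copper sulfate through the metallothionein promoter; potency is read from the fitted curve at half-maximal effect; % is scaled to controls: 0 for no effect and ±100 for the full control effect; nearly all actives have a fitted effect of over 50% in size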
Numbers without * were called inactive; ? = inconclusive; nt = not tested or not shown; [ ] = remark or other dose. Unless noted, calls follow the shape of the dose curve; as a rule, active = well fitted curve in the direction sought with a large enough effect; inconclusive = small, poorly fitted or top-dose-only effect, or another doubt; inactive = no such curve, though single readings can be large; an effect the other way counts as inactive or inconclusive.

SMILES	ELG1 DNA repair	RORg inh	BRCA1 expr act	p53 reactivator	Giardia killer	VP16 counter
CC(=O)Nc1ccc(S(=O)(=O)NCCC(=O)Nc2cccc(Cl)c2)cc1	1.3%	9.9%	-20.7%	2.4%	19.2	3.5%
O=[N+]([O-])c1nn(-c2ccc3c(c2)OCCO3)n(O)c1=NCc1ccc(F)cc1	?	22.6%[10 µM]	20.8%	?	?	-12.2%
Cc1cccc(N2CCN(C(=O)c3cccc(N4C(=O)C5C6C=CC(C6)C5C4=O)c3)CC2C)c1 (stereo not drawn)	13µM*	?	-14.9%	-7.8%	24.4	3.1%
CCOC(=O)c1cc(-c2ccccc2)sc1NC(=O)C(C)Sc1nnnn1C (stereo not drawn)	18.4µM*	29.5%	-11.5%	-10.3%	3.4	-1.1%
CC(C)c1nnc(NC(=O)COc2ccc3c(c2)OCO3)s1	13.4%	-2.0%	11.2µM*	?	-3.4	6.0%
Cc1ccc2nc(-c3ccc(-c4ccccn4)s3)cn2c1	?	0.178µM*	?	?	-29.0	0.891µM*
COc1ccc([C@H]2CC(=O)C=C(c3cccc(OC)c3OC)C2)cc1OC	9.2µM*	nt	-59.9%	-10.3%	-4.6	nt
COc1cccc(NC(=O)Nc2ccc3c(c2)OCO3)c1	?	1.5%	2.82µM*	?	-21.3	2.6%
Cc1ccc(N2C(=O)c3ccccc3C2Nc2ccc(S(=O)(=O)N3CCCCC3)cc2)nc1 (stereo not drawn)	-8.9%	6.8%	-7.3%	1.7%	-2.8	1.1%
COc1c2c(cc3c1C(CC(=O)c1c(O)c(OC)c4occc4c1OC)[N+](C)(C)CC3)OCO2 (stereo not drawn)	nt	4.5%	nt	nt	nt	-15.2%
Cc1ccc(COC(=O)Cc2coc3cc(O)ccc23)cc1	-6.2%	5.62µM*	-4.2%	-1.4%	3.9	7.08µM*
COc1ccc(C(=O)CSc2nnc(CCc3ccccc3)n2-c2ccccc2)cc1	-13.1%	15.8µM*	-30.3%	0.9%	8.3	?
COc1ccc2nc(N/C(N)=N/C(=S)Nc3ccccc3)nc(C)c2c1	?	0.794µM*	72.5%	16.1%	-16.9	4.47µM*
c1csc(-c2ccc3ccccc3n2)c1	?	-8.4%	7.08µM*	16.6%	14.3	18.2%
S=c1[nH]nc(C2CCCCC2)n1/N=C/c1cccc(Br)c1	2.7%	2µM*	-9.4%	1.1%	3.0	-12.7%
CCCn1c(C)nc2c(N(CCN(CC)CC)CCN(CC)CC)nc(C)nc21	nt	0.0%	nt	nt	nt	-0.5%
CCOc1ccccc1NC(=O)NCc1ccc2c(c1)OCO2	3.2%	5.7%	12.6%	13.5%	42.5	1.2%
O=C(Nc1nc2ccccc2s1)c1ccccc1[N+](=O)[O-]	?	?	68.8%	28.2µM*	-8.0	19.7%
COc1cc(OC)nc(-n2ncc(Br)c(Br)c2=O)n1	4.61µM*	2.24µM*	-83.4%	-35.4%	15.0	4.47µM*
Cc1cc2oc(=O)cc(CN3CCN(C/C=C/c4ccccc4)CC3)c2cc1O	?	?	nt	-22.8%	nt	35.5µM*
CCN1CCc2c(sc(NC(=O)Cc3ccccc3)c2C(=O)OC)C1	0.4%	-0.1%	16.9%	1.7%	5.3	1.4%
CCOC(=O)c1nnc2cc(-c3ccccc3)nn2c1C	?	33.3%	6.31µM*	15.1%	-3.0	3.3%
CCCCOC(=O)c1ccc(NC(=O)C(=O)NCc2cccnc2)cc1	-3.0%	4.7%	-1.5%	-1.4%	23.5	-10.1%
COc1cccc(NC(=S)NC2CC(C)(C)NC(C)(C)C2)c1	6.3%	-1.6%	-4.0%	6.3%	21.9	7.1%
COc1ccc(/C=N/NC(=O)c2cc(-c3cccnc3)nc3ccccc23)c(OC)c1	3.7%	?	-18.4%	-0.8%	-18.4	0.7%
Cc1cccc(N2CCN(S(=O)(=O)c3ccc4c(c3)CC(=O)N4C)CC2)c1C	-1.6%	21.8%	0.9%	3.6%	15.3	4.0%
Cc1sc2ncn(CC(=O)NCCc3ccccc3)c(=O)c2c1C	8.8%	38.9%	-8.5%	-3.8%	-4.4	-7.2%
